CD11b adhes enh: enhancers of human CD11b/CD18 binding to fibrinogen. P05107+P11215. K562 CD11b/CD18 adhesion to fibrinogen, ATPlite luminescence. activation, % at 10 µM. 93,000 tested, 0.07% active. AID 1499;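 active = 10 µM primary screen giving 50% or more activity, confirmed by 40% or more on retest at that dose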
CYP2C9 act: increases human cytochrome P450 2C9 activity | recombinant CYP2C9, luciferin-H conversion, luminescence; hits give high values; factor 1 = untreated enzyme, 0 = blocked | AID 1024 | 96,000 tested, 1.4% active | P11712 | activation factor at 5 µM;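 active = activation factor of 2 or more for CYP2C9 at a 5 µM dose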
Target sequence (P11712 whole entry, looked up): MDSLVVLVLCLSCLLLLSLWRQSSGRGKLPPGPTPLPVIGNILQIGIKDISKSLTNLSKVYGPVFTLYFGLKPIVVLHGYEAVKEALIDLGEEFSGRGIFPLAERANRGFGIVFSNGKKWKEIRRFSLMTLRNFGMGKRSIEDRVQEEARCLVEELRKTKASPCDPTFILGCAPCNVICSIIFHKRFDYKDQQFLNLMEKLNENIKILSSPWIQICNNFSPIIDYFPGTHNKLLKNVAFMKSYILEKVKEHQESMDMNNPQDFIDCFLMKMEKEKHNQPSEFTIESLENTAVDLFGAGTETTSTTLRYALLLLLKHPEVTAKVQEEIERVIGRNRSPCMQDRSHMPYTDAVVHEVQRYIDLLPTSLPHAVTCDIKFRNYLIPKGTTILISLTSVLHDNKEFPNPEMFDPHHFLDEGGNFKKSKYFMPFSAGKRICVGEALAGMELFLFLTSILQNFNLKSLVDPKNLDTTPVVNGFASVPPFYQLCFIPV
CYP2C19 inhib: inhibitors of human CYP2C19; CYP2C19 Supersomes, luciferin-H EGE luminescence, 30 min; inhibition, % at 5 µM; 96,000 tested, 21% active;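 active = CYP2C19 inhibition above a set limit at 5 µM in the primary screen, cut at about 50% in these data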
CYP2C9 inhib: inhibitors of human CYP2C9; P11712; CYP2C9 Supersomes, luciferin-H conversion, luminescence; inhibition, % at 5 µM; 96,000 tested, 20% active; AID 777;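 active = blocking of liver enzyme CYP2C9 beyond about 50% at 5 µM, limit read from the data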
CYP2C19 act: increases human CYP2C19 enzyme activity; P33261; 96,000 tested, under 10 active; recombinant CYP2C19, luciferin-H EGE luminescence; hits give high values; 0 = fully inhibited enzyme, 1 = untreated enzyme; activation factor at 5 µM;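 active = activation factor of at least 2 at 5 µM in the primary screen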
CD11b adhes inh: CD11b/CD18-fibrinogen binding inhibition | P05107+P11215 | K562 CD11b/CD18 adhesion to fibrinogen, ATPlite luminescence; Mn2+ added to activate the integrin | inhibition, % at 10 µM | 93,000 tested, 0.54% active | AID 1497;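 active = primary inhibition of 50% or more at 10 µM, then 40% or more on retest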
Hits are given with their value; – = inactive; · = no result given. Hits are enriched below; roughly 28% of the tested compounds scored in any of these assays.

SMILES | CD11b adhes enh | CYP2C9 act | CYP2C19 inhib | CYP2C9 inhib | CYP2C19 act | CD11b adhes inh
CCOC(=O)c1oc2cc(O)c(CC)cc2c(=O)c1-c1ccc2c(c1)OCCO2 | – | – | – | 98.8 | – | –
COc1cccc(OC)c1C(=O)N1CCN(c2c(Cc3ccccc3)c(C)nc3ncnn23)CC1 | – | – | – | – | – | –
CN=C(NC)SC1CC(=O)N(c2ccccc2)C1=O (stereo not given) | – | – | – | – | – | –
COCCn1c(SCC(=O)c2ccc(CNC(C)=O)o2)nc2ccccc2c1=O | – | – | – | – | – | –
Cc1ccccc1N=C1NC(=O)CC(c2ccccc2)S1 (stereo not given) | – | – | 63 | – | – | –
N#Cc1c(N)sc(=S)c2c1CCN(Cc1ccccc1)C2 | – | – | 74 | 69 | – | –
CC(NC(=O)Cc1ccc(F)cc1)c1ccccc1 (stereo not given) | · | – | – | – | – | ·
O=C(NCCC1=CCCCC1)C1CCN(C(=O)c2ccc(Cl)cc2)CC1 | · | – | – | – | – | ·
O=C(O)CSc1nnc(-c2ccncc2)n1CCc1ccccc1 | – | – | – | – | – | –
CC(C)C1=NN(C(=O)c2ccccc2)C(O)(C(C)(C)C)C1 (stereo not given) | – | – | – | – | – | –
CCNC(=O)OCC(CC)NC(=O)OCC(C)C (stereo not given) | – | – | – | – | – | –
Cc1cc(NS(=O)(=O)c2ccc(NC(=O)C(c3ccccc3)c3ccccc3)cc2)no1 | – | – | – | 64 | – | –
CCS(=O)(=O)N1CCN(C(=O)c2cccc(OC)c2)CC1 | – | – | – | – | – | –
C/C(N)=C(/C#N)C(=O)CSc1n[nH]c(-c2ccccc2Br)n1 | – | – | 97 | – | – | –
O=C(N/N=C(\c1ccccc1)c1cccnc1)C(O)(c1ccccc1)c1ccccc1 | · | – | – | 66.6 | – | ·
COc1ccc(N2CC(C(=O)NCc3cccnc3)CC2=O)cc1 (stereo not given) | – | – | – | – | – | –
O=C1C2CCCN2C(c2ccc(Br)cc2)N1c1ccc(F)cc1 (stereo not given) | – | – | 66 | – | – | –
CCOC(=O)CC(=O)Nc1ccc(C)cc1 | – | – | – | – | – | –
O=C(NCc1ccc(Cl)cc1)c1ccc(COCC(F)(F)F)o1 | – | – | 51 | – | – | –
Cc1ccc(C(=O)NNC(=O)CSc2nnc(-c3ccncc3)n2C)cc1 | · | – | – | – | – | ·
CS(=O)(=O)N(CC(=O)Nc1cccc(F)c1)Cc1ccccc1 | – | – | 91 | 82 | – | –
COc1ccc(CCC(=O)N2c3ccccc3CC2C)cc1 (stereo not given) | – | – | 96.3 | 56.8 | – | –
O=C(Nc1cccc2ccccc12)c1ccc(Br)o1 | – | – | – | – | – | –
Clc1cccc(Cl)c1/C=C/c1nc2ccccc2[nH]1 | – | – | – | 84 | – | –
COc1ccc(C(=O)/C=C(/C)N(C)C)cc1 | · | – | – | – | – | ·
SMILES | CD11b adhes enh | CYP2C9 act | CYP2C19 inhib | CYP2C9 inhib | CYP2C19 act | CD11b adhes inh
COc1ccccc1Nc1nc(-c2sc(NC(=O)c3ccccc3)nc2C)cs1 | – | – | – | – | – | –
Cc1c(Br)cc(-c2nnco2)cc1Br | – | 2.9 | – | – | – | –
COc1ccccc1N1CCN(C(=O)Cn2c(=O)[nH]c3ccsc3c2=O)CC1 | – | – | – | – | – | –
COCCOC(=O)C1=C(C)NC(=O)NC1c1c(F)cccc1Cl (stereo not given) | – | – | – | – | – | –
COc1cc(Nc2ccccc2Cl)c([N+](=O)[O-])nc1[N+](=O)[O-] | – | – | 81 | – | – | –
CC1CCN(S(=O)(=O)c2ccc(NC(=O)c3cccs3)cc2)CC1 | – | – | 84 | 96 | – | –
COc1cc(OC)cc(C(C)=O)c1 | · | – | – | – | – | ·
COc1ccc(C(=O)c2sc(NC(C)C)nc2N)cc1OC | – | – | 86 | – | – | –
Cc1cc(C)nc(SCC(=O)N2CCC(C(N)=O)CC2)n1 | – | – | – | – | – | –
CCS(=O)(=O)N1Cc2ccccc2CC1C(=O)OCC(=O)Nc1ccc(C)cc1 (stereo not given) | · | – | 75 | – | – | ·
c1ccc(C2=Nc3ccccc3SC2c2nc3ccccc3[nH]2)cc1 (stereo not given) | – | – | – | – | – | –
Cc1ccccc1N(CC(=O)NCC1CCCO1)C(=O)C1(C)CC(=O)N=C2C=CC=CN21 (stereo not given) | – | – | – | – | – | –
CCC(=O)Nc1ccc(C(=O)N/N=C/c2ccc([N+](=O)[O-])cc2)cc1 | – | · | · | · | · | –
CCOC(=O)C1CCCN(CC(=O)NC2CC2)C1 (stereo not given) | – | – | – | – | – | –
Cc1c(Cl)ccc2c1NC(=O)C21NC(CCC(N)=O)[C@H]2C(=O)N(c3ccc(Cl)cc3)C(=O)[C@H]21 (stereo not given in full) | – | – | 57 | 70 | – | –
Cc1ccccc1OC(=O)CCC(=O)OCCCC(F)(F)C(F)(F)F | – | – | 54 | – | – | –
COc1ccc(CCNS(=O)(=O)c2ccc(OC)cc2)cc1 | · | – | 65 | 57 | – | ·
Cc1cc(F)ccc1NCc1cc2c(cc1[N+](=O)[O-])OCO2 | – | – | – | – | – | –
O=C(CN1CCN(c2ncccn2)CC1)NCc1ccccc1 | – | – | 61 | 92 | – | –
O=C(COC(=O)C1CCC1)Nc1ccc(Oc2ccccc2)cc1 | – | – | 55 | – | – | –
CC(C)c1nnc(NC(=O)Cn2nc(-c3ccc4c(c3)OCCO4)ccc2=O)s1 | – | – | – | – | – | –
Cc1cc(=O)oc(C)c1C(=O)NCCCN1CCN(c2ccccc2F)CC1 | – | – | – | 64 | – | –
Cc1cc(NS(=O)(=O)c2ccc(Nc3nc(-c4sc(NC(=O)c5ccccc5)nc4C)cs3)cc2)no1 | – | – | – | 75 | – | 79
COc1ccc(-n2c(SCCC(=O)O)nnc2-c2ccncc2)cc1 | – | – | – | – | – | –
Cc1ccc(-c2nc3cnccn3c2Nc2ccc3c(c2)OCO3)o1 | – | – | 97.3 | 81.8 | – | –
Nc1nc(N)nc(-c2ccc(Oc3ccccc3)cc2)n1 | – | – | – | 51.3 | – | –
COC(=O)Nc1ccc(S(=O)(=O)Nc2ccc(C)cc2)cc1 | – | – | – | – | – | –
c1coc(-c2nnc(SCc3nc4ccccc4[nH]3)o2)c1 | – | – | – | – | – | –

Screens (PubChem BioAssay)
